Test results published in PubChem BioAssay (NCI).
The panel holds about 83,000 compounds, 20% with a hit somewhere; the sample as a whole holds those more often.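 Activity criterion: percent growth below 10, measured after cells in 96-well plates were exposed to a single compound concentration for 48 hours.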 Unmarked numbers belong to inactive results. The source made the active and inactive calls.

Tests used:
Experiment in all cases: NCI-60 one-dose screen, 48 h (100 = growth as untreated, 0 = no growth, -100 = all killed)
Conditions in all cases: 10 µM unless noted
HCT-15 colon = system: HCT-15 colon
HT29 colon = system: HT29 colon
SNB-75 CNS = system: SNB-75 CNS
SNB-19 CNS = system: SNB-19 CNS
U251 CNS = system: U251 CNS
PC-3 prostate = system: PC-3 prostate
SK-MEL-5 melanoma = system: SK-MEL-5 melanoma
UACC-62 melanoma = system: UACC-62 melanoma
LOX IMVI melanoma = system: LOX IMVI melanoma
SK-MEL-28 melanoma = system: SK-MEL-28 melanoma
SK-MEL-2 melanoma = system: SK-MEL-2 melanoma
EKVX NSCLC = system: EKVX NSCLC
SN12C renal = system: SN12C renal
UO-31 renal = system: UO-31 renal
TK-10 renal = system: TK-10 renal
ACHN renal = system: ACHN renal
A498 renal = system: A498 renal
CCRF-CEM leukemia = system: CCRF-CEM leukemia
MOLT-4 leukemia = system: MOLT-4 leukemia
CAKI-1 renal = system: CAKI-1 renal

Compound | growth (HCT-15 colon) | growth (HT29 colon) | growth (SNB-75 CNS) | growth (SNB-19 CNS) | growth (U251 CNS) | growth (PC-3 prostate) | growth (SK-MEL-5 melanoma) | growth (UACC-62 melanoma) | growth (LOX IMVI melanoma) | growth (SK-MEL-28 melanoma) | growth (SK-MEL-2 melanoma) | growth (EKVX NSCLC) | growth (SN12C renal) | growth (UO-31 renal) | growth (TK-10 renal) | growth (ACHN renal) | growth (A498 renal) | growth (CCRF-CEM leukemia) | growth (MOLT-4 leukemia) | growth (CAKI-1 renal)
N#Cc1cccc(CN2CCC3=C(C2)C(=O)N(Cc2ccc(Cl)cc2)C2=NCCN23)c1 | 17.3% | 30.8% | 60.9% | 23.7% | 23.3% | 24.1% | 13.1% | 29.9% | 47.5% | 48.3% | 39.5% | 26.8% | 23.9% | 35.5% | 52.3% | 33.2% | 15% | 33.1% | 53.2% | –
CCOc1ccc(NC2=C(Cl)C(=O)c3nc(C)ccc3C2=O)cc1 | -83.2% (active) | 15.9% | 96.5% | 44.7% | 15.6% | 10.4% | -98.6% (active) | -43.3% (active) | -76.4% (active) | 8.93% (active) | -49.8% (active) | -97.5% (active) | -57.3% (active) | -65% (active) | 121% | -98.4% (active) | 101% | 0.626% (active) | -46.7% (active) | –
Cc1ccc2c(c1)Oc1nc(N)c(C#N)c(N)c1C2Sc1ccc(F)cc1 (stereo unspecified) | -77.9% (active) | -38.6% (active) | -14.1% (active) | -98.2% (active) | -95.9% (active) | -96.8% (active) | -95.4% (active) | -93.5% (active) | -93.1% (active) | -98.9% (active) | -75.2% (active) | -98.9% (active) | -98.4% (active) | -98.2% (active) | -98.8% (active) | -100% (active) | -99.3% (active) | – | -16.6% (active) | -99.8% (active)
O=C1CCCC2=C1C(c1c[nH]c3ccc(Br)cc13)Cc1cc(Br)ccc1N2 (stereo unspecified) | 26.5% | 12.2% | 39.8% | 32.6% | 31.6% | 9.76% (active) | 43% | 10.4% | 14.1% | 54.3% | 25.3% | 41.9% | 34.5% | 36.3% | 94.8% | 36.2% | 13.5% | – | 21.5% | 24.7%
COc1cc(/C=C2\C(=O)Nc3ccccc32)ccc1OCc1ccc(F)cc1 | 101% | 105% | 106% | 99.3% | 106% | 101% | 102% | 92.7% | 97.3% | 110% | 107% | 97.7% | 100% | 84.7% | 130% | 102% | 89.2% | 102% | 96.8% | –
C#C[C@]1(O)CC[C@H]2[C@@H]3CC=C4c5sc(-c6ccc(C)cc6)nc5CC[C@]4(C)[C@H]3CC[C@@]21C | -2.81% (active) | 98% | -8.57% (active) | 10.9% | 8.46% (active) | -19.9% (active) | -75.7% (active) | 2.15% (active) | -60.8% (active) | -57.2% (active) | -2.55% (active) | 54% | 59% | -7.05% (active) | 77.4% | – | 113% | 6.48% (active) | -2.14% (active) | 8.16% (active)
COc1cccc(N2CCN(c3ncnc4c3[nH]c3ccc(F)cc34)C[C@H]2C)c1 | 68.4% | 70.4% | 63.2% | 68.7% | 67.9% | 38.2% | -62.3% (active) | 40.5% | 63.1% | 50.7% | 55% | 50.9% | 71.5% | 31.6% | – | 63.2% | 37% | 33.3% | 6.42% (active) | 42.9%
CCO/C=N/C1=C(C#N)C(c2ccc(OC)cc2)c2sc3c(C)cccc3c2O1 (stereo unspecified) | 18.2% | 10% | 28.2% | 28.3% | 22.1% | 9.28% (active) | 39.5% | 17.3% | 34.8% | 55.7% | 36.5% | 39.9% | 25.2% | 34.3% | 78.5% | – | -15.6% (active) | -2.18% (active) | 16.4% | 33.3%
COc1ccc2c(c1)Oc1nc(N)c(C#N)c(N)c1C2Sc1ccc(C)cc1 (stereo unspecified) | -82.5% (active) | -26.8% (active) | 88.7% | 7.65% (active) | 0.124% (active) | -43.8% (active) | -25.1% (active) | 9.86% (active) | -98.4% (active) | -25.9% (active) | -36.4% (active) | 19.3% | 0.951% (active) | -81.6% (active) | -23.4% (active) | – | 33.4% | -16.1% (active) | -12.9% (active) | -7.52% (active)
CN(C)CCNC(=O)c1ccc(-c2nc3ccc4[nH]ncc4c3c3c2COCC3)cc1 | 84.7% | 16.7% | -30.1% (active) | 6.94% (active) | 5.37% (active) | 0.378% (active) | 3.57% (active) | -24.7% (active) | -72.4% (active) | -6.13% (active) | -69.7% (active) | 33.1% | 5.07% (active) | 82.9% | 44% | 69.4% | -60.4% (active) | 2.22% (active) | -9.13% (active) | –
CCCCCc1ccc(S(=O)(=O)Nc2cc(-c3csc(NC(=O)CN4CCN(CCO)CC4)n3)ccc2OC)cc1 | -9.25% (active) | 4.51% (active) | 92.6% | 31% | 2.41% (active) | 48% | -88.8% (active) | -32.9% (active) | -82.5% (active) | -60.5% (active) | 94.9% | 73.6% | 74.7% | 54.5% | 104% | – | 63.1% | 4.78% (active) | 6.18% (active) | 70.8%
NC(N)=Nc1ccc(Nc2cccc(Oc3ccc(Cl)c(C(F)(F)F)c3)c2)cn1 | 42% | 18.9% | 52.7% | 24.3% | -68.8% (active) | -55.8% (active) | 28.3% | 45.6% | -97.2% (active) | 60.7% | 74.9% | 30.5% | -71.8% (active) | 56.4% | 81.7% | – | 62.8% | -9.86% (active) | 0.616% (active) | 42.9%
COc1ccc(/C=C(/C)c2ccc3ccc(OC)cc3[o+]2)c(O)c1 | 22.5% | 44.7% | 85.6% | 82.4% | 84.6% | 41.7% | 61.6% | 50.9% | -15.8% (active) | 96% | 94.3% | 55.8% | 85.5% | 69.4% | 174% | 70.2% | 110% | 11.2% | 34.7% | –
CCc1nn2c(C)cc(C)nc2c1Cc1ccc(/C=C/CN2CCN(CCOCCOCCN3CCN(C/C=C/c4ccc(Cc5c(CC)nn6c(C)cc(C)nc56)cc4)CC3)CC2)cc1 | -81.1% (active) | -35.8% (active) | 99% | 17.7% | -47% (active) | 24.8% | -97.5% (active) | -86.4% (active) | -88.4% (active) | -88.9% (active) | 79.4% | 46.6% | 31.4% | -95.9% (active) | 103% | – | 69.7% | -10.2% (active) | -17.6% (active) | -16.2% (active)
